Laboratory results: PubChem BioAssay AID595 (National Center for Advancing Translational Sciences (NCATS), 2007)
About 310 (0.44%) of roughly 71,000 compounds were called active. Inconclusive results (about 5%) are left out. Calls follow the shape of the dose curve; as a rule, active = well fitted curve in either direction with a large enough effect; inconclusive = small, poorly fitted or top-dose-only effect, or another doubt; inactive = flat fitted curve, though single readings scatter. The full list was thinned out, with actives kept by preference.

Test system: Hsp90 C-terminal peptide / TPR2A (Hop) interaction, human
Assay: qHTS Assay for Disrupters of an Hsp90 Co-Chaperone Interaction
Conditions: AlphaScreen TPR2A-His6 binding biotin-Hsp90 C-terminal peptide; series mostly up to 57 µM; activity change, negative = inhibition: at the top concentration
Description: NIH Chemical Genomics Center [NCGC]
NIH Molecular Libraries Screening Centers Network [MLSCN]
Hsp90 (heat shock protein 90) is the essential molecular chaperone and it accounts for 1-2% of all cytosolic proteins and is critical for the activity of diverse cellular proteins that are involved in a variety of cellular processes, including development, cell cycle, and steroid hormone signaling. Its client proteins include signaling kinases such as IGF1R, Akt, v-Src, Raf-1; regulators of cell survival such as Bcr-Abl; and transcription factors such as mutated p53, estrogen and progesterone receptors. Hsp90 has emerged as an important target for cancer treatment due to its essential role in maintaining transformation and regulating the function of oncogenic signaling proteins.
The in vivo function of Hsp90 is regulated by the binding and hydrolysis of ATP at its N-terminal. Geldanamycin binds to ATP site and inhibit Hsp90 function. Geldanamycin and its analogues are under clinical trials in cancer patients.
This domain contains the binding site for tetratricopeptide repeat (TPR) domains on HOP (Hsp Organizing Protein). TPR is a structural motif used by a significant number of cochaperones by which the in vivo function of Hsp90 is regulated. TPR2A on HOP binds specifically to MEEVD motif of the C-terminal of Hsp90.
A homogeneous AlphaScreen is developed to assess the interaction between TPR2A and MEEVD motif of the C-terminal of Hsp90 by using the isolated TPR2A domain and a synthesized 20mer Hsp90 C terminal peptide. AlphaScreen is two bead-based proximity-dependent chemical energy transfer luminescent assay platform. TPR2A-His-6 and biotinylated Hsp90 C terminal peptide will bring streptavidin donor beads and nickel chelate acceptor beads to a proximity range (less than 200 nm), and subsequently lead a chemical luminescent reaction upon exciting donor beads with 680 nm laser. Inhibition of TPR2A and MEEVD motif interaction by small molecules could attenuate or abolish this chemical luminescent reaction.
Counter screening: Biotinylated-His-6 (PerkinElmer) can be utilized as a counter screen, as it serves as a linker to bring streptavidin beads and nickel chelate beads together. The counter screen can exclude alpha screen platform false positives due to small molecules being metal chelators, biotin analogues and imidazole analogues, or due to interfering with oxygen release from donor beads. Such an assay should be utilized to qualify any activity observed in this screen.
NCGC Assay Protocol Summary:
The assay was performed on 1536-well white plate (untreated solid bottom). Liquids were dispensed by 1536-well plate washer (Kalypsys, San Diego, CA). Plates were read on EnVision (PerkinElmer, Boston, MA).TPR2A-His6 was produced using a bacteria expression system and purified using a well developed method (Ghosh et al., 2000). Hsp90 C terminal 20-mer peptide with or without an N-terminal biotin group are synthesized using automated solid phase synthesis by the Yale Keck facility. The composition of assay buffer was (in mM) 25 HEPES, 100 KCl, 2 MgCl2 and 2 DTT; 0.1% BSA and 0.01% Tween-20. TPR2A-His6 binding to biotin-Hsp90 will bring streptavidin donor beads and nickel chelate acceptor beads (PerkinElmer) together and can be measured by Alpha reading by EnVision (PerkinElmer). Free Hsp90 blocks biotin-Hsp90 binding to TPR2 and serves as a positive control in the current asssay.
The assay was performed at room temperature. All compounds were screened as titrations from […] to 46 uM final concentration. The assay was performed in 1536-well format plates (untreated white solid bottom, Corning Inc.) as follows:
Sequence,Parameter,Value,Description
1,Reagent,3 uL TPR2A-His6,Final concentration was 5nM
2,Compound,23 nL,Final titration was from 0.7 nM to 46 uM
3,Time,15 minutes,Room temperature
4,Reagent,1 uL biotin-Hsp90,With and without free Hsp90. Final concentration was 10 nM for biotin-Hsp90 and 10uM for free Hsp90.
5,Time,1 hour,Room temperature
[…]
% is scaled to controls: 0 for no effect and ±100 for the full control effect; potency is read from the fitted curve at half-maximal effect.

| Compound | activity change, negative = inhibition | Potency |
| --- | --- | --- |
| CS(=O)(=O)Nc1cccc(-c2cncnc2Nc2ccccc2)c1 | -4.22% (inactive) |  |
| Nc1ccc2c3c(cccc13)C(=O)NC2=O | -3.62% (inactive) |  |
| CS(=O)(=O)N1CCC2(CC1)CN(Cc1cc(C(F)(F)F)cc(C(F)(F)F)c1)C2 | 0.858% (inactive) |  |
| c1ccc(Oc2ccccc2)cc1 | -0.703% (inactive) |  |
| O=C(c1ccco1)N1CCC2(CC1)CN(c1ncccn1)C2 | -0.544% (inactive) |  |
| CCOC(=O)N1CCN(Cc2nc3c(c(=O)n(C)c(=O)n3C)n2Cc2ccccc2)CC1 | -0.895% (inactive) |  |
| Cc1cc(=O)[nH]c(SCC(=O)N2c3ccccc3CC2C)n1 (centres undefined) | 3.13% (inactive) |  |
| COc1ccccc1-c1nc(NCc2cccs2)c2ccccc2n1 | -7.25% (inactive) |  |
| COC(=O)[C@@H](NC(=O)NCc1cccc(OC)c1)C(C)C | -1.2% (inactive) |  |
| CC(=O)Nc1ccc(S(=O)(=O)N2CCC(N(C)CCC(C)C)CC2)cc1 | -3.29% (inactive) |  |
| Oc1ccccc1CNCc1ccccc1O | -2.03% [at 11 µM] (inactive) |  |
| OC(COc1ccc2ccccc2c1)CN1CCOCC1 (centres undefined) | 1.54% (inactive) |  |
| CCCCN(CCCC)C(=O)CCS(=O)(=O)c1ccc2c(c1)n(C)c(=O)c(=O)n2C | -3.15% (inactive) |  |
| CCCn1nnc2sc3c(c2c1=O)CCC(C)C3 (centres undefined) | -1.67% (inactive) |  |
| CCOc1c(OC)cc(C2C(C#N)=C(N)Oc3n[nH]c(-c4ccncc4)c32)cc1OC (centres undefined) | -6.32% (inactive) |  |
| O=C(O)c1cccc(S(=O)(=O)NCCO)c1 | -3.23% [at 11 µM] (inactive) |  |
| Cc1cnc(CNc2ncncc2-c2ccccc2Cl)cn1 | 3.83% (inactive) |  |
| CC[C@H](c1ccccc1)c1cc(C(C)(C)C)cc(C(C)(C)C)c1O | 5.54% [at 11 µM] (inactive) |  |
| COc1ccc(CN2C(=O)CN=C2Nc2ccc(C)cc2C)cc1 | inactive |  |
| CC1=C(C(=O)Nc2ccc(Cl)cc2)C(c2ccco2)NC(=O)N1 (centres undefined) | -8.22% (inactive) |  |
| Fc1cccc(/C=N\N=C/c2cccc(F)c2)c1 | 1.39% (inactive) |  |
| NCC(=O)[C@@H](O)[C@H](O)[C@H](O)CO | -1.57% [at 11 µM] (inactive) |  |

| Compound | activity change, negative = inhibition | Potency |
| --- | --- | --- |
| O=C(Nn1cc(C(=O)N2CCN(c3ccccc3F)CC2)c2ccccc2c1=O)c1cnccn1 |  | 3.98 µM (active) |
| COC(=O)N1CCC[C@@]2(CCN(C(=O)NC(C)C)C2)C1 | -7.6% (inactive) |  |
| CCN(CC)S(=O)(=O)N1CCC(C(=O)NC(C)CCc2ccccc2)CC1 (centres undefined) | -1.59% (inactive) |  |
| O=C(NCCc1ccco1)c1nn(Cc2ccccc2)c(=O)c2ccccc12 | 1.8% (inactive) |  |
| CO[C@@H]1/C=C\O[C@]2(C)Oc3c(C)c(O)c4c(O)c(c(CN(C)C)c(O)c4c3C2=O)NC(=O)/C(C)=C\C=C[C@@H](C)[C@@H](O)[C@H](C)[C@@H](O)[C@H](C)[C@H](OC(C)=O)[C@@H]1C | -3.79% [at 11 µM] (inactive) |  |
| c1ccc2c(Nc3ccncc3)nc(-c3ccc4c(c3)OCO4)nc2c1 | -7.62% (inactive) |  |
| N#CCCn1c(=O)c(-c2cc(F)cc(F)c2)nc2cnc(Oc3ccccc3)nc21 | -22.8% (inactive) |  |
| CC1=C(C(=O)Nc2ccccc2)C(c2cccs2)C(C#N)=C(SCC#N)N1 (centres undefined) | -27.6% (inactive) |  |
| O=C(Nc1ccc(NC(=O)c2cccs2)cn1)c1ccco1 | 0.348% (inactive) |  |
| O=c1c(-c2cccs2)nc2cnc(Oc3ccccc3)nc2n1-c1ccccc1 | -6.73% (inactive) |  |
| CCCC[C@@H]1C[C@H]1C(NC(=O)c1ccc(-c2ccccc2)cc1)c1ccc(-c2ccccc2)cc1 (some centres undefined) | -4.75% (inactive) |  |
| CCOC(=O)CSc1nnc(CNc2ccc(F)cc2)o1 | inactive |  |
| CC(C)c1cc(CN(C)C)c(O)c(C(C)(C)C)c1 | 1.81% [at 11 µM] (inactive) |  |
| O=C(O)C1CCN(c2ncnc3ccc(-c4ccccc4C(F)(F)F)cc23)CC1 | -3.83% (inactive) |  |
| COc1ccc(-c2[nH]nc3c2C(c2ccncc2)C(C#N)=C(N)O3)cc1 (centres undefined) | -5.29% (inactive) |  |
| Clc1ccc(C(c2ccc(Cl)cc2)n2cc[n+](C[C@@H](OCc3ccc(Cl)cc3Cl)c3ccc(Cl)cc3Cl)c2)cc1 | -23.7% (inactive) |  |
| COc1ccc(OC)c([C@H](O)CNC(=O)CN)c1 | -3.33% [at 26 µM] (inactive) |  |
| COc1ccc(CC(=O)Nc2ccc3c(c2)CCC3)cc1S(=O)(=O)N1CCOCC1 | -4.91% (inactive) |  |
| O=C1c2ccccc2C(=O)C1c1ccccc1 | -2.02% [at 26 µM] (inactive) |  |
| CC(=O)/C(C)=N\O | 0.893% (inactive) |  |
| C=CCn1c(COc2ccccc2F)nnc1SCC(=O)N1CC(=O)Nc2ccccc21 | -3.33% (inactive) |  |
| NC1(C(=O)OCc2ccccc2)CCCC1 | -2.78% [at 11 µM] (inactive) |  |

| Compound | activity change, negative = inhibition | Potency |
| --- | --- | --- |
| COC(=O)c1ccccc1NC(=O)c1cncc(Br)c1 | 19.5% (inactive) |  |
| Cc1cc(Cl)ccc1N1C(=O)CC(SCCC(=O)O)C1=O (centres undefined) | -3.29% (inactive) |  |
| O=C(O)[C@@H](O)Cc1ccccn1 | -2.31% [at 11 µM] (inactive) |  |
| C#CCCCCCCCCCCCCCCCC(=O)O | 2.03% (inactive) |  |
| CCCn1c(-c2ccc(F)cc2)nc2c(NCC3CCCN3CC)nc(C)nc21 (centres undefined) | -1.96% (inactive) |  |
| CCNc1ncc2ncc(=O)n(CCc3ccccc3)c2n1 | -2.48% (inactive) |  |
| Cc1cc(Cl)ccc1OCC(=O)Oc1c(Cl)c(Cl)c(Cl)c(Cl)c1Cl | 0.356% [at 11 µM] (inactive) |  |
| O=C(c1cccc2ccccc12)N1CCN(c2ccccc2F)CC1 | 1.86% (inactive) |  |
| N=c1c2c3c(sc2ncn1N)CCCCC3 | -0.172% (inactive) |  |
| N#Cc1ccccc1-c1ccc2ncnc(NCc3cccnc3)c2c1 | -3.83% (inactive) |  |
| Cc1cnc(CNc2nc(-c3cccnc3)nc3ccccc23)cn1 | -7.89% (inactive) |  |
| CC(C)C[C@@H](CC(=O)N[C@@H](CCC(=O)O)CC(=O)O)NC(=O)[C@@H]1CCCC[C@H]1NC(=O)C[C@@H](NC(=O)C[C@H](Cc1c[nH]c2ccccc12)NC(=O)[C@@H]1CCCC[C@H]1N)C(C)C |  | 5.01 µM (active) |
| OC(CCl)CCl | -5.37% (inactive) |  |
| CS(=O)(=O)N1CCC2(CC1)CN(Cc1ccccc1)C2 | -3.42% (inactive) |  |
| Cc1ccc(S(=O)(=O)Cn2nnnc2CN2CCN(Cc3ccc4c(c3)OCO4)CC2)cc1 | -1.83% (inactive) |  |
| COc1ncc2nc(-c3ccc(Cl)cc3)c(=O)n(-c3ccccc3)c2n1 | -0.152% (inactive) |  |
| COC(=O)[C@@H]1[C@H]2C[C@H]3c4[nH]c5cc(OC)ccc5c4CCN3C[C@@H]2C[C@@H](OC(=O)c2cc(OC)c(OC)c(OC)c2)[C@@H]1OC | -28.3% (inactive) |  |
| CCOC(=O)N1CCN(C(=O)c2cc3c(ccc4ccccc43)oc2=O)CC1 | -0.382% (inactive) |  |
| CCCCCCCCCCCC(=O)O | -1.69% (inactive) |  |
| O=C1CCCc2c1[nH]c1ccc(Br)cc21 | -0.77% (inactive) |  |
